Data published in PubChem BioAssay (NCI).
About 83,000 compounds went through this panel and 20% of them were active in at least one assay; those are over-represented in the sample as a whole.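 96-well plates, one dose, 48 hours. Percent growth reported; active if below 10.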 Activity calls are given as the source filed them.

How the values were obtained:
Assay in all cases: NCI-60 one-dose screen, 48 h (100 = growth as untreated, 0 = no growth, -100 = all killed)
Details in all cases: 10 µM unless noted
HCT-15 colon = test system: HCT-15 colon
SNB-75 CNS = test system: SNB-75 CNS
SNB-19 CNS = test system: SNB-19 CNS
U251 CNS = test system: U251 CNS
PC-3 prostate = test system: PC-3 prostate
SK-MEL-5 melanoma = test system: SK-MEL-5 melanoma
UACC-62 melanoma = test system: UACC-62 melanoma
LOX IMVI melanoma = test system: LOX IMVI melanoma
SK-MEL-28 melanoma = test system: SK-MEL-28 melanoma

Row | SMILES | growth (HCT-15 colon) | growth (SNB-75 CNS) | growth (SNB-19 CNS) | growth (U251 CNS) | growth (PC-3 prostate) | growth (SK-MEL-5 melanoma) | growth (UACC-62 melanoma) | growth (LOX IMVI melanoma) | growth (SK-MEL-28 melanoma)
1 | Cc1ccc(C(=O)/C(=C/c2ccc([N+](=O)[O-])cc2)SCc2ccc(Cl)cc2)cc1 | 8.64% (active) | 84.8% (inactive) | 34.1% (inactive) | -56.3% (active) | 63.3% (inactive) | 91% (inactive) | 65.9% (inactive) | 0.133% (active) | 90.9% (inactive)
2 | COc1ccc(/C=C/c2nc(Nc3ccc(S(=O)(=O)Nc4nc(C)cc(C)n4)cc3)c3ccccc3n2)cc1 | 50.5% (inactive) | 85.7% (inactive) | 75.6% (inactive) | 69.7% (inactive) | 77.5% (inactive) |  | 20.8% (inactive) | 26.3% (inactive) | 87.4% (inactive)
3 | C=C(C)[C@@H]1CC[C@]2(C(=O)N3CCN(C)CC3)CC[C@]3(C)[C@H](CC[C@@H]4[C@@]5(C)CC[C@H](O)C(C)(C)[C@@H]5CC[C@]43C)[C@@H]12 | -83.9% (active) | -93.2% (active) | -52% (active) | -84.8% (active) |  | -67.7% (active) |  | -80.9% (active) | -85.1% (active)
4 | CC(=O)O[C@H]1Cc2c([nH]c3ccccc23)[C@@H](c2ccc(Cl)cc2)N1C(=O)CCNC(C)(C)C | 69.9% (inactive) | 42.6% (inactive) | 69.3% (inactive) | 50.6% (inactive) | 36.3% (inactive) | -79.5% (active) | 53.1% (inactive) | 25.6% (inactive) | 8.92% (active)
5 | O=S(=O)(NCCNc1nccc(-c2c(-c3cccc(O)c3)nc3occn23)n1)c1ccccc1 | 103% (inactive) | 87.8% (inactive) | 94.8% (inactive) | 95.4% (inactive) | 85.3% (inactive) | 33.7% (inactive) | 8.22% (active) | 53.7% (inactive) | 34.1% (inactive)
6 | Fc1ccc(-c2cn3c(nc4ccccc43)c(-c3ccccc3)n2)cc1 | 94% (inactive) | 68.9% (inactive) | 103% (inactive) | 91.5% (inactive) | 85% (inactive) | 88.6% (inactive) |  | 106% (inactive) | 
7 | O=C(O)c1ccc(-c2nn(-c3ccc(C(F)(F)F)cc3)cc2CNc2ccc(Oc3ccccc3)cc2)cc1 | 43.2% (inactive) | 80.6% (inactive) | 82.7% (inactive) | 67% (inactive) | 90.6% (inactive) | 78.9% (inactive) | 77.5% (inactive) | 82.5% (inactive) | 89.1% (inactive)
8 | N#Cc1cccc(-c2ccc3c(c2)NC(=O)/C3=C\c2ccc[nH]2)c1 | 14.3% (inactive) | 58.2% (inactive) | 91.2% (inactive) | 92.8% (inactive) | 70.2% (inactive) | 36.6% (inactive) | 42.7% (inactive) | 66.1% (inactive) | 83.5% (inactive)
9 | O=[N+]([O-])CC(c1ccccc1)c1c[nH]c2ccccc12 (stereo not given) | 26.5% (inactive) | 27.2% (inactive) | 58% (inactive) | 35.7% (inactive) | 86.1% (inactive) | 50.9% (inactive) |  | 45.5% (inactive) | 59.9% (inactive)
10 | N#CC1=C(/N=C/c2ccccc2)Oc2c(ccc3ccccc23)C1c1ccc([N+](=O)[O-])cc1 (stereo not given) | 91.4% (inactive) | 60.4% (inactive) | 94.9% (inactive) | 97.4% (inactive) | 78.7% (inactive) | 86.9% (inactive) | 87.2% (inactive) | 90.4% (inactive) | 118% (inactive)
11 | CCOC(=O)c1cc(C#N)n2ccc3ccccc3c12 | 96.6% (inactive) | 76.2% (inactive) | 92.7% (inactive) | 96.9% (inactive) | 102% (inactive) | 97.4% (inactive) |  | 95.7% (inactive) | 106% (inactive)
12 | Cc1ccc(NS(=O)(=O)c2ccc(-c3cnc(C4CC4)o3)cc2)cc1C(F)(F)F | 35.2% (inactive) | 46.6% (inactive) | 61% (inactive) | 68.5% (inactive) |  | 49% (inactive) | 47.3% (inactive) | 55.9% (inactive) | 64.1% (inactive)
